Compounds without any hit were thinned out: in the full panel of roughly 83,000, 20% have a hit.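 Treatment: one concentration, 48 hours, 96-well format. Scoring: percent growth, with anything below 10 considered active.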 Unmarked numbers belong to inactive results. Active and inactive are the calls of the source.

Among the test systems are HCT-15 colon; HT29 colon; SNB-75 CNS; SNB-19 CNS; U251 CNS; PC-3 prostate; SK-MEL-5 melanoma; UACC-62 melanoma; LOX IMVI melanoma; SK-MEL-28 melanoma.
Assay in all cases: NCI-60 one-dose screen, 48 h (100 = growth as untreated, 0 = no growth, -100 = all killed)
Holding throughout (settings): 10 µM unless noted

Regarding `CNS(=O)(=O)c1n[nH]nc1-c1cc(C(C)(C)C)c(O)c(C(C)(C)C)c1`, the growth with HCT-15 colon was 95.3%; in the experiment on HT29 colon, 108%; in the experiment on SNB-75 CNS, 80.5%; in the experiment on SNB-19 CNS, 107%; with U251 CNS it was 95.5%; in the experiment on PC-3 prostate, 97.2%. The growth in the experiment on SK-MEL-5 melanoma is 94.2%; in the experiment on UACC-62 melanoma, 100%; with LOX IMVI melanoma it was 101%; in the experiment with SK-MEL-28 melanoma it was 105%.
Regarding `CN(C)c1ccc(-c2cc(-c3ccc(Nc4nc(Nc5ccc(Cl)cc5)nc(Nc5ccc(Cl)cc5)n4)cc3)no2)cc1`, the growth was 39% with HCT-15 colon; 33.9% with HT29 colon; 19.6% with SNB-75 CNS; 65.7% in the experiment with SNB-19 CNS; 27.4% in the experiment with U251 CNS; 6.65% (active) in the experiment with PC-3 prostate. The growth in the experiment with SK-MEL-5 melanoma is 34.5%; in the experiment with UACC-62 melanoma, 66.2%; with LOX IMVI melanoma, 29%; in the experiment with SK-MEL-28 melanoma it was 31.3%.
As for `Cc1cc(=O)oc2c1ccc1oc(C#N)c(C)c12`, the growth in the experiment on HCT-15 colon was 98.9%; in the experiment with HT29 colon it was 93.4%; in the experiment with SNB-75 CNS, 92.9%; in the experiment on SNB-19 CNS, 99.9%; in the experiment with U251 CNS it was 99.4%; with PC-3 prostate, 90.4%. Moreover, the growth is 100% in the experiment with SK-MEL-5 melanoma, 99.9% in the experiment on UACC-62 melanoma, 88.2% with LOX IMVI melanoma and 96.5% in the experiment on SK-MEL-28 melanoma.
`COc1cc(-c2n/c(=C\c3c(O)[nH]c4ccc(Cl)cc34)cc3c2=Nc2ccccc2-3)cc(OC)c1OC`: the growth with HCT-15 colon is 28.4%; with HT29 colon, -11.2% (active); in the experiment with SNB-75 CNS, -4.26% (active); in the experiment on SNB-19 CNS it was 14.9%; in the experiment on U251 CNS, -84.3% (active); in the experiment with PC-3 prostate it was -13.1% (active). Moreover, the growth in the experiment on SK-MEL-5 melanoma was 44.7%; in the experiment with UACC-62 melanoma, 2.11% (active); with LOX IMVI melanoma, -63.6% (active); with SK-MEL-28 melanoma, 16.5%.
For `Cc1ccc(S(=O)(=O)NCC[C@@H]2C[C@H]2c2cc3ccccc3s2)cc1`, the growth is 101% in the experiment on HCT-15 colon; 107% with HT29 colon; 82.7% with SNB-75 CNS; 95.6% in the experiment on SNB-19 CNS; 98.6% in the experiment with U251 CNS; 99.8% with PC-3 prostate. The growth in the experiment on SK-MEL-5 melanoma was 102%; in the experiment on UACC-62 melanoma it was 68.1%; in the experiment with LOX IMVI melanoma it was 96.7%; in the experiment with SK-MEL-28 melanoma it was 105%.
For the compound `Cn1c(=O)c2c(nc(Cl)n2CCl)n(C)c1=O`, the growth in the experiment with HCT-15 colon was 13.6%; in the experiment on HT29 colon, 80.9%; with SNB-75 CNS, 94%; with SNB-19 CNS, 100%; with U251 CNS, 96%; in the experiment on PC-3 prostate, 98.5%. The growth with SK-MEL-5 melanoma is 88.1%; with UACC-62 melanoma, 94.7%; in the experiment with LOX IMVI melanoma, -0.952% (active); in the experiment with SK-MEL-28 melanoma, 55%.
On to `COc1ccc(-c2nc3sccn3c2-c2cc(-c3cc(OC)c(OC)c(OC)c3)on2)cc1`, for which the growth is 96.9% in the experiment with HCT-15 colon; 86.1% with HT29 colon; 77.4% in the experiment with SNB-75 CNS; 87.5% in the experiment on SNB-19 CNS; 107% in the experiment on U251 CNS; 58.9% with PC-3 prostate. Also, the growth in the experiment on SK-MEL-5 melanoma was 68.7%; in the experiment with UACC-62 melanoma, 89.1%; in the experiment on LOX IMVI melanoma, 90.5%; with SK-MEL-28 melanoma it was 127%.
`COc1cccc(-c2nc3sccn3c2-c2ccnc(NCCNS(=O)(=O)c3ccc(C(F)(F)F)cc3)c2)c1`: the growth was 33% in the experiment on HCT-15 colon; 35.7% in the experiment with HT29 colon; 38.1% in the experiment with SNB-75 CNS; 56.5% in the experiment with SNB-19 CNS; 42.1% in the experiment with U251 CNS; 16.8% with PC-3 prostate. Also, the growth in the experiment with SK-MEL-5 melanoma is 14.9%; with UACC-62 melanoma, 38.9%; in the experiment on LOX IMVI melanoma, 46.3%; with SK-MEL-28 melanoma, 57.8%.
With `CCN(CC)Cc1cccc(C(=O)OC)c1`, the growth in the experiment with HCT-15 colon was 102%; with HT29 colon, 106%; in the experiment on SNB-75 CNS it was 87.9%; with SNB-19 CNS, 101%; in the experiment with U251 CNS, 96.3%; in the experiment with PC-3 prostate, 78.1%. Besides, the growth is 97.1% in the experiment with SK-MEL-5 melanoma, 103% in the experiment with UACC-62 melanoma, 94.1% in the experiment with LOX IMVI melanoma and 104% in the experiment on SK-MEL-28 melanoma.
Take `COC(=O)[C@]12CC[C@@H](C)[C@H](C)[C@@H]1C1=CC[C@@H]3[C@@]4(C)C(C=O)=C[C@@](C)(CO)[C@@H]4[C@H](O)C[C@@]3(C)[C@]1(C)CC2`: the growth was -68.1% (active) with HCT-15 colon; -37.7% (active) in the experiment on HT29 colon; 3.2% (active) with SNB-75 CNS; 24.4% in the experiment on SNB-19 CNS; -19% (active) in the experiment with U251 CNS; -0.105% (active) with PC-3 prostate. For the same compound, the growth was -85.7% (active) with SK-MEL-5 melanoma, -34.5% (active) in the experiment on UACC-62 melanoma, -97.9% (active) with LOX IMVI melanoma and -34.5% (active) with SK-MEL-28 melanoma.
On to `Cc1ccc(-n2nc3c(c(C#N)c2=O)CC(c2ccccc2Cl)C([N+](=O)[O-])=C3O)cc1` (stereo not given), for which the growth with HCT-15 colon was 61.3%; with HT29 colon, 118%; in the experiment with SNB-75 CNS, 75.1%; in the experiment with SNB-19 CNS it was 97.1%; in the experiment on U251 CNS, 90%; in the experiment with PC-3 prostate it was 66.6%. Further, the growth is 75% in the experiment with SK-MEL-5 melanoma, 84.3% in the experiment with UACC-62 melanoma, 81.4% with LOX IMVI melanoma and 106% in the experiment with SK-MEL-28 melanoma.
For `COc1ccc(/C=C/c2c(C(=O)/C=C/c3cccs3)c(C)nc3ccccc23)cc1`, the growth is 59.5% in the experiment on HCT-15 colon; 77.7% with HT29 colon; 72% in the experiment on SNB-75 CNS; 85.1% in the experiment with SNB-19 CNS; 85.6% with U251 CNS; 63% with PC-3 prostate. Besides, the growth in the experiment on SK-MEL-5 melanoma was 70.3%; with UACC-62 melanoma, 59.1%; with LOX IMVI melanoma, 84.5%; in the experiment on SK-MEL-28 melanoma, 92.4%.
On to `CC1(C)OC2C(CO[Si](C)(C)C(C)(C)C)OC(n3c(I)c(C#C[Si](C)(C)C)c(=O)[nH]c3=O)C2O1` (stereo not given), for which the growth in the experiment on HCT-15 colon is 93%; in the experiment on HT29 colon it was -32.6% (active); with SNB-75 CNS, -71.4% (active); in the experiment on SNB-19 CNS it was 105%; in the experiment on U251 CNS, 88.4%; with PC-3 prostate, 91.4%. Besides, the growth in the experiment on SK-MEL-5 melanoma was 95.9%; in the experiment on UACC-62 melanoma it was 92.8%; in the experiment with LOX IMVI melanoma, 86.6%; with SK-MEL-28 melanoma, -53.9% (active).

Values taken from PubChem BioAssay (NCI).
